Reference: the supplement of paper PMC11001985

What follows are targets tested with C#CCNC(=O)CCSSCCC(=O)NCCc1ccc(C=O)c(C=O)c1 (assay: lysine labeling ratio R10:1 (500 µM / 50 µM probe), SILAC-ABPP in living cells; higher = lower intrinsic lysine reactivity toward the probe, active = 2 or less). Details: HeLa; probe concentrations 500 vs 50 µM.
Summary of the method: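 SILAC light and heavy living HeLa cells in PBS at room temperature were labelled with 50 µM or 500 µM of an alkyne-tagged, disulfide-linked lysine probe, with forward and reverse label swaps. Mixed lysates were clicked to biotin-azide, trypsin-digested, captured on neutravidin, DTT-released, alkylated and analysed by LC-MS/MS on a TIMS-TOF Pro. R is the filtered median high-probe/low-probe MS1 peptide ratio per lysine, then the median across forward and reverse replicates. Ratios are capped at 20.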

Sequence of UniProt Q15149 (Q15149 whole entry): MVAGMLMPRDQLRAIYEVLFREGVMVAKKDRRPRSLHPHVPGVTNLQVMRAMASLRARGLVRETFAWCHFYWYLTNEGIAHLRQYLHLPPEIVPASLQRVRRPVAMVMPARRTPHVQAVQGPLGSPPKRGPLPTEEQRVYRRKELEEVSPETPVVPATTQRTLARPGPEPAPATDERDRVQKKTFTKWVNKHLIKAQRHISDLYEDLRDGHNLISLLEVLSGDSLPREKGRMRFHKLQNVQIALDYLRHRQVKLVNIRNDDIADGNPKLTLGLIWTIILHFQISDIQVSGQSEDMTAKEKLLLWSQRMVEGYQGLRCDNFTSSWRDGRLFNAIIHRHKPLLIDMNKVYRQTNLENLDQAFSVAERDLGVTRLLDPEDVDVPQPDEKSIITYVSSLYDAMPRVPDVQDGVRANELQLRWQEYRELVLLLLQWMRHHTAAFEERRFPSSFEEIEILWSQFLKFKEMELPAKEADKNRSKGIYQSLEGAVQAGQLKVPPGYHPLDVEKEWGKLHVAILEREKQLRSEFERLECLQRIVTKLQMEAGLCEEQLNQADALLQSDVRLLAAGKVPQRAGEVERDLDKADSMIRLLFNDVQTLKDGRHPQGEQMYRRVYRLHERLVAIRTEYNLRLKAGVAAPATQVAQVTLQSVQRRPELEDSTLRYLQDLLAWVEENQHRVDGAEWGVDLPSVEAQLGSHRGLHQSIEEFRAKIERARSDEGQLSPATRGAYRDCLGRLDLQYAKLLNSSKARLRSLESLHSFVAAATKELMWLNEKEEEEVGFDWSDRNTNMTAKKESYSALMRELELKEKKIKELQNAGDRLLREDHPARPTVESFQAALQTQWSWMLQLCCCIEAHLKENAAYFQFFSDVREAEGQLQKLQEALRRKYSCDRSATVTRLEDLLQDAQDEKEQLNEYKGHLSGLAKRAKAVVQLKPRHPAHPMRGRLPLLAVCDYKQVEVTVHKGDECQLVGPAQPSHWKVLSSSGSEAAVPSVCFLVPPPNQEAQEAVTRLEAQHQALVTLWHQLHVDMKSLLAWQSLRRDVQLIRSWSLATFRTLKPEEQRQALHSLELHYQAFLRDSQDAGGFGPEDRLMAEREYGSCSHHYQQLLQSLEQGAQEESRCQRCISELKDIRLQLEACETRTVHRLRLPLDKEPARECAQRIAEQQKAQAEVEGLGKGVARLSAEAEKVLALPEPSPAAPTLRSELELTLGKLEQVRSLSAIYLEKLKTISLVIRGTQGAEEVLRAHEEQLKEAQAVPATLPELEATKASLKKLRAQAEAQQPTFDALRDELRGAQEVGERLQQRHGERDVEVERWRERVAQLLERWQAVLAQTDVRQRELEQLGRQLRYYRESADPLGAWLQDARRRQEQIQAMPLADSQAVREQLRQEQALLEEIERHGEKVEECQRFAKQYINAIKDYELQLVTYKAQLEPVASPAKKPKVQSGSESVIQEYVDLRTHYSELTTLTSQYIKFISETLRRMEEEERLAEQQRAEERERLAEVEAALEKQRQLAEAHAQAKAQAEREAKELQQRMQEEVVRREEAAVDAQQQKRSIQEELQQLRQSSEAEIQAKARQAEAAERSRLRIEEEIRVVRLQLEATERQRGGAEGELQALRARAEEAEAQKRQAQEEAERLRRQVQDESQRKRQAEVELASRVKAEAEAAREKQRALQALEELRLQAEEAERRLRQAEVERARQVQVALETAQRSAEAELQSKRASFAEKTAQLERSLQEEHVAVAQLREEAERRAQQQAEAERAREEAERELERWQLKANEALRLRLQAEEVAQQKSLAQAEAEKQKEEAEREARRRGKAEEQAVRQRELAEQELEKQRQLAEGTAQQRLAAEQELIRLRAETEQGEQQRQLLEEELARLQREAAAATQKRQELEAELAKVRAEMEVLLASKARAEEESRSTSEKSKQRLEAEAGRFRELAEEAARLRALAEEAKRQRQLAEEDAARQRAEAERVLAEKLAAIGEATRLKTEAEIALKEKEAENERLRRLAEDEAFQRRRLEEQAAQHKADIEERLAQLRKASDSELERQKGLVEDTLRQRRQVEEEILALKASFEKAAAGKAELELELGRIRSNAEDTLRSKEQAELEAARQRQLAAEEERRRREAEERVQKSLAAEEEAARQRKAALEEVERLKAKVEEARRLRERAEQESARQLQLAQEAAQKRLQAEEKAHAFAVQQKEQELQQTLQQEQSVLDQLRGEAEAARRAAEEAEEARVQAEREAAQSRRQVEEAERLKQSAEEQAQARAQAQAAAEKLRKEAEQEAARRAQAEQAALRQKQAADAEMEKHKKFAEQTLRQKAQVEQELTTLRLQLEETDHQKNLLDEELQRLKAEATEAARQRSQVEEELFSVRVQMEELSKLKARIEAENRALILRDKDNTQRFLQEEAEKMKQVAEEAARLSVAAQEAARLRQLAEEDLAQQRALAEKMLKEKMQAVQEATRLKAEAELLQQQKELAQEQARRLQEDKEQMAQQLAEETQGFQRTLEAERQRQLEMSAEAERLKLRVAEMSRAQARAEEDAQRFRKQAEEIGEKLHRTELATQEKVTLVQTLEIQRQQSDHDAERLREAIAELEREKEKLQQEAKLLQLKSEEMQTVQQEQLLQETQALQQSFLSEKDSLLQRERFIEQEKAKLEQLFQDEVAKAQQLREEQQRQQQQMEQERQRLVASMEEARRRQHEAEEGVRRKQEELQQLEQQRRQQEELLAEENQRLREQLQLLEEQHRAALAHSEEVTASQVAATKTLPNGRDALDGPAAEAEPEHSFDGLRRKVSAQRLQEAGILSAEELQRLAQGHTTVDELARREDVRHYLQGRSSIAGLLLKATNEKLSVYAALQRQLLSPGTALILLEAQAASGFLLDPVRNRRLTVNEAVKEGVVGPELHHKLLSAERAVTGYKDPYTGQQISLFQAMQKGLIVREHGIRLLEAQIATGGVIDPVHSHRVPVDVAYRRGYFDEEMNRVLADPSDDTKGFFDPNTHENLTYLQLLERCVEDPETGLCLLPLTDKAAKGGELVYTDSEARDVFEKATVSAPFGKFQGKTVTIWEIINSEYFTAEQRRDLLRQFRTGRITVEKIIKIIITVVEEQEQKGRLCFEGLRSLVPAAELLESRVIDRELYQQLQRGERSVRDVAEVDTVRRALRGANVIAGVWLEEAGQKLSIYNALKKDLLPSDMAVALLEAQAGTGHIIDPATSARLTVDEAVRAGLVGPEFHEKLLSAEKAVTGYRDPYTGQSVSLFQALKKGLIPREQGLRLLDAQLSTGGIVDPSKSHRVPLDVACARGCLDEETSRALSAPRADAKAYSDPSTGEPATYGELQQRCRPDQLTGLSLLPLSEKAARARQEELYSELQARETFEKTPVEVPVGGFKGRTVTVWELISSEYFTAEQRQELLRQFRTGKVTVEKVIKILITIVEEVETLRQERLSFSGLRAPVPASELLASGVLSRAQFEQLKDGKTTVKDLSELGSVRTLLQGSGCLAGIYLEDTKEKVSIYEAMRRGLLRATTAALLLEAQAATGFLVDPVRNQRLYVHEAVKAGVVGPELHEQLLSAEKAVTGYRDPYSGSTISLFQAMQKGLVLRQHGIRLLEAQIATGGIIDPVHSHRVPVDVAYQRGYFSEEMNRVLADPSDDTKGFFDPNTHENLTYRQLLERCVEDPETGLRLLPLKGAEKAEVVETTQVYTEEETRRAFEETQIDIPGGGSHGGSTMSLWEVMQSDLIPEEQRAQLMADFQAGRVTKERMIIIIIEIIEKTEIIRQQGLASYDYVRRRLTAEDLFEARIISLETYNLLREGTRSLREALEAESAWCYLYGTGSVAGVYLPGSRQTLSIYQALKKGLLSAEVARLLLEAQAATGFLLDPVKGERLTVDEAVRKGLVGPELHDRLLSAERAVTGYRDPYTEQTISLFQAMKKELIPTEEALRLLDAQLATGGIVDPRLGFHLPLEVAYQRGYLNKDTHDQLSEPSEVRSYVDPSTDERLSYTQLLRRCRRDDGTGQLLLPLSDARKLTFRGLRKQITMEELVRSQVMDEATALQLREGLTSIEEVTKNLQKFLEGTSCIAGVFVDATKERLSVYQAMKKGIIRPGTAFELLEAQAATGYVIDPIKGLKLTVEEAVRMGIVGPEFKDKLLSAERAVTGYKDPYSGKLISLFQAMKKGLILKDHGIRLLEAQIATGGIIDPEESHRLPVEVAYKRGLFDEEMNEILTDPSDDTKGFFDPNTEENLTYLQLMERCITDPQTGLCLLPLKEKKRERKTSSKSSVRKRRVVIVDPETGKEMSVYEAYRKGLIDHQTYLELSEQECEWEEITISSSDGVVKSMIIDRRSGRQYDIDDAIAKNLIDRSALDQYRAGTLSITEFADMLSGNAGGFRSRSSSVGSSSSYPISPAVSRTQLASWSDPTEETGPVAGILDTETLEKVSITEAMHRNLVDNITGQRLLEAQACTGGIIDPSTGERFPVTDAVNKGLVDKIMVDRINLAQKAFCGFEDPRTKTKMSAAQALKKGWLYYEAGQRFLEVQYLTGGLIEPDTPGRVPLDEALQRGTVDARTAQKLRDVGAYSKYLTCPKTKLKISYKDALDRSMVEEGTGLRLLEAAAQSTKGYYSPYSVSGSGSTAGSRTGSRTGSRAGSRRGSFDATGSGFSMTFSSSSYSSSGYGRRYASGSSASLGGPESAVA
Sequence of UniProt Q9H4F8 (Q9H4F8 whole entry): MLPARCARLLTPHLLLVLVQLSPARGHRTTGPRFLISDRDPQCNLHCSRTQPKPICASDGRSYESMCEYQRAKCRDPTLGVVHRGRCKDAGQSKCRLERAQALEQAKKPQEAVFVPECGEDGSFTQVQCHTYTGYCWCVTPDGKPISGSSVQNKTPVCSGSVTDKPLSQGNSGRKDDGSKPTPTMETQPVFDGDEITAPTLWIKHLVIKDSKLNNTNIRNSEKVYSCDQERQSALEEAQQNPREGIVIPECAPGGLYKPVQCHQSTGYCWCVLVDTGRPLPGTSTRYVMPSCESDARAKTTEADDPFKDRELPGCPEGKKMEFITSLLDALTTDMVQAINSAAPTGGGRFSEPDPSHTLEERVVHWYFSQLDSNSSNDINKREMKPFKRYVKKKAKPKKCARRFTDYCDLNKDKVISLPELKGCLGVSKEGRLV

Row | Target | lysine labeling ratio R10:1
1 | CACNA2D1 (lysine site: K577) (UniProt P54289) | 4.82 (inactive)
2 | PABPC1 (lysine site: K157) (UniProt P11940) | 1.38 (active)
3 | FAT4 (lysine site: K2561) (UniProt Q6V0I7) | 2.59 (inactive)
4 | RAB11B (lysine site: K179) (UniProt Q15907) | 3.25 (inactive)
5 | ITGA1 (lysine site: K563) (UniProt P56199) | 5.65 (inactive)
6 | RPL5 (lysine site: K178) (UniProt P46777) | 4.17 (inactive)
7 | MSN (lysine site: K151) (UniProt P26038) | 2.26 (inactive)
8 | UniProt Q15149 (lysine site: K195) | 4.55 (inactive)
9 | TLN1 (lysine site: K1190) (UniProt Q9Y490) | 14.3 (inactive)
10 | FRAS1 (lysine site: K1158) (UniProt Q86XX4) | 1.34 (active)
11 | PNN (lysine site: K262) (UniProt Q9H307) | 1.08 (active)
12 | ITGA6 (lysine site: K144) (UniProt P23229) | 4.01 (inactive)
13 | ANPEP (lysine site: K205) (UniProt P15144) | 2.56 (inactive)
14 | AXL (lysine site: K211) (UniProt P30530) | 2.55 (inactive)
15 | EIF2S3 (lysine site: K70) (UniProt P41091) | 3.79 (inactive)
16 | ATP2A2 (lysine site: K169) (UniProt P16615) | 7.34 (inactive)
17 | DDX5 (lysine site: K284) (UniProt P17844) | 0.51 (active)
18 | HSD17B10 (lysine site: K105) (UniProt Q99714) | 2.63 (inactive)
19 | RDX (lysine site: K165) (UniProt P35241) | 2 (active)
20 | M6PR (lysine site: K44) (UniProt P20645) | 2.9 (inactive)

Row | Target | lysine labeling ratio R10:1
21 | VCL (lysine site: K778) (UniProt P18206) | 1.11 (active)
22 | SPTBN1 (lysine site: K932) (UniProt Q01082) | 3.29 (inactive)
23 | DSG2 (lysine site: K451) (UniProt Q14126) | 0.823 (active)
24 | UniProt P62244 (lysine site: K88) | 1.79 (active)
25 | UniProt P61160 (lysine site: K368) | 3.41 (inactive)
26 | TSPAN3 (lysine site: K110) (UniProt O60637) | 4.07 (inactive)
27 | VIM (lysine site: K334) (UniProt P08670) | 5.58 (inactive)
28 | UniProt Q15149 (lysine site: K3237) | 1.17 (active)
29 | ITGB1 (lysine site: K72) (UniProt P05556) | 1.91 (active)
30 | SMOC1 (lysine site: K299) (UniProt Q9H4F8) | 4.95 (inactive)
31 | ANXA2 (lysine site: K281) (UniProt P07355) | 5.78 (inactive)
32 | CDH2 (lysine site: K223) (UniProt P19022) | 2.63 (inactive)
33 | HSPD1 (lysine site: K369) (UniProt P10809) | 2.45 (inactive)
34 | THBS1 (lysine site: K1103) (UniProt P07996) | 0.85 (active)
35 | LAMB1 (lysine site: K158) (UniProt P07942) | 1.78 (active)
36 | HSPA5 (lysine site: K213) (UniProt P11021) | 5.61 (inactive)
37 | UniProt Q15149 (lysine site: K3849) | 8.61 (inactive)
38 | TFPI (lysine site: K64) (UniProt P10646) | 1.41 (active)
39 | LDHB (lysine site: K156) (UniProt P07195) | 6.77 (inactive)
40 | LAMC1 (lysine site: K1566) (UniProt P11047) | 0.555 (active)
